Results with a measured potency or affinity are listed apart. Active and inactive are the calls of the source.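 The calls were made as follows: active = signal drop whose fitted half-maximal concentration is at most twice the top valid dose, in every test run; inconclusive = mixed calls across runs, poor fit, or flat 30 to 70% inhibition; inactive = wrong direction, flat within 30%, or potency beyond limit.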
Test: cytotoxicity in PAX8-dependent RMG-1 cells, dose response, cell-based, cherry-pick (AID 687029);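 also: cells exposed to compound for 96 hours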
Settings: RMG-1 viability, CellTiterGlo ATP luminescence, 96 h; series mostly up to 35 µM

With Oc1c(Cl)cc(CN2CCOCC2)c2cccnc12 as the compound, how does the outcome read?
Its outcome is “inactive”.

For CCOC(=O)c1ccc(NC(=O)Cn2ncc(Cl)c(Cl)c2=O)cc1, which outcome is on record?
Its outcome is “inactive”.

Which outcome does the source give for Oc1ccc(C[C@H]2CNC(=S)N2CC2CCCN2C[C@H](Cc2ccc(O)cc2)N2C[C@H](Cc3ccc(O)cc3)N(CC3CCCCCC3)C2=S)cc1 (stereo not given in full) here?
Its outcome is “inactive”.

For O=c1[nH]c(-c2ccccn2)nc2sc(-c3ccccc3)cc12, which outcome is on record?
Its outcome is “inactive”.

Which outcome does the source give for O=C(NN=Cc1c(O)ccc2ccccc12)c1ccncc1 here?
Its outcome is “inactive”.

Which outcome does the source give for CN(/N=C/c1ccc(O)cc1O)c1nc(-c2ccccc2)cc(-c2ccccc2)n1 here?
The outcome was “inactive”.

With COc1ccc(/C=C/C(=O)c2cc(F)ccc2OC(=O)c2ccccc2C)cc1OC as the compound, how does the outcome read?
The outcome was “inactive”.

With Cc1ccc(/C=N/NC(=O)COc2ccccc2-c2ccccc2)cc1 as the compound, how does the outcome read?
The outcome was “inactive”.

For Cn1nnnc1Sc1ncnc2scc(-c3ccsc3)c12, which outcome is on record?
The outcome was “inactive”.

For CN1CCc2c(sc(NC(=O)c3ccc([N+](=O)[O-])o3)c2C(N)=O)C1, which outcome is on record?
Its outcome is “inactive”.

For O=C(Nc1ccc(N2CCN(C(=O)c3cccs3)CC2)cc1)c1ccc([N+](=O)[O-])o1, which outcome is on record?
The outcome was “inactive”.

With O=C(CCl)Nc1cc2[nH]c(=O)[nH]c2cc1Br as the compound, how does the outcome read?
The outcome was “inactive”.

For OC[C@H]1O[C@@H](n2cnc3c(NCc4ccco4)ncnc32)[C@H](O)[C@@H]1O, which outcome is on record?
Its outcome is “inactive”.

Which outcome does the source give for COc1cc(CNc2ncnc3c2ncn3[C@H]2CN(Cc3ccc(-c4ccccc4)cc3)C[C@@H](CO)O2)cc(OC)c1OC here?
The outcome was “inactive”.

With COc1cccc2c1C(=O)c1c(O)c3c(c(O)c1C2=O)C[C@@](O)(C(=O)CO)C[C@@H]3O[C@H]1C[C@H](N)[C@H](O)[C@H](C)O1 as the compound, how does the outcome read?
Its outcome is “inactive”.
